Results published in PubChem BioAssay (NCI).
The panel holds about 83,000 compounds, 20% with a hit somewhere; the sample as a whole holds those more often.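 Results are percent growth after 48 hours of single-concentration exposure. 100 means growth as in untreated cells, lower positive values show inhibition; negative values down to -100 show cell death.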 Values without a mark were called inactive. Calls of active or inactive are those of the source. How the source made its calls: active means growth percent below 10; inactive means the rest.

Experiments:
Assay in all cases: NCI-60 one-dose screen, 48 h (100 = growth as untreated, 0 = no growth, -100 = all killed)
[1] = tested on: HCT-15 colon; conditions: 10 µM unless noted
[2] = tested on: HT29 colon; conditions: 10 µM unless noted
[3] = tested on: U251 CNS; conditions: 10 µM unless noted
[4] = tested on: PC-3 prostate; conditions: 10 µM unless noted
[5] = tested on: SK-MEL-5 melanoma; conditions: 10 µM unless noted
[6] = tested on: UACC-62 melanoma; conditions: 10 µM unless noted
[7] = tested on: LOX IMVI melanoma; conditions: 10 µM
[8] = tested on: SK-MEL-28 melanoma; conditions: 10 µM unless noted
[9] = tested on: SK-MEL-2 melanoma; conditions: 10 µM unless noted
[10] = tested on: EKVX NSCLC; conditions: 10 µM unless noted
[11] = tested on: SN12C renal; conditions: 10 µM unless noted
[12] = tested on: UO-31 renal; conditions: 10 µM unless noted
[13] = tested on: TK-10 renal; conditions: 10 µM unless noted
[14] = tested on: ACHN renal; conditions: 10 µM unless noted
[15] = tested on: CAKI-1 renal; conditions: 10 µM unless noted
[16] = tested on: A498 renal; conditions: 10 µM unless noted
[17] = tested on: CCRF-CEM leukemia; conditions: 10 µM unless noted
[18] = tested on: MOLT-4 leukemia; conditions: 10 µM unless noted
[19] = tested on: SNB-19 CNS; conditions: 10 µM unless noted

Structure (SMILES) | growth [1] | growth [2] | growth [3] | growth [4] | growth [5] | growth [6] | growth [7] | growth [8] | growth [9] | growth [10] | growth [11] | growth [12] | growth [13] | growth [14] | growth [15] | growth [16] | growth [17] | growth [18] | growth [19]
CCN(CC)CCOc1ccc(Nc2ncc3cc(-c4ccc(O)c(C#N)c4)c(=O)n(C)c3n2)cc1 | 86.2% | -58.4% (active) | -61.2% (active) | 69.5% | 43.8% | 92.1% | 47% | 79.8% | 105% | 139% | 69.5% | 67.6% | 96.8% | 40.1% | 45.9% | 113% | -25.5% (active) | 3.63% (active) | 
CC12CC[C@@H]3[C@]4(C)COC(c5cn[nH]c5-c5ccc(Br)cc5)O[C@@H]4CC[C@@]3(C)[C@@H]1CC(C1=CCOC1=O)O2 (some centres undefined) | 42.2% | 47.6% | 53% | 24.2% |  | 41.5% | 22.1% | 47.1% | 52.4% | 43.2% | 57.5% | 25.1% | 54.6% | 47% | 43.3% | 97.8% | 51.4% | -0.166% (active) | 59.4%
Cc1ccc2c(c1)nc(-c1ccccc1)n2CC(=O)N=Nc1c(O)[nH]c2ccc(Br)cc12 | -79.9% (active) | -67.6% (active) | -74.3% (active) |  | -57.3% (active) | -87.4% (active) | -93.6% (active) | -88.3% (active) | -40.5% (active) | -77.2% (active) | -72.3% (active) | -90% (active) | -10% (active) | -99.9% (active) | -65.4% (active) | -37.2% (active) | 23.8% | -42.1% (active) | -30.8% (active)
COc1ccc(-c2ccc(SCC(=O)Nc3ccc(S(N)(=O)=O)cc3Br)nn2)cc1 | 84.5% | 95.7% | 52.4% | 73.5% | 94.3% | 83.2% | 98.8% | 99.2% | 68.9% | 78% | 88.4% | 88.3% | 116% | 86.7% | 63.1% | 89.8% | 98.7% | 93.7% | 
Cc1ccc(Cc2cnc(NC(=O)c3ccc(/C=C4\SC(=S)N(C)C4=O)cc3)s2)cc1 | 18.7% | 23.8% | 62.3% |  | 19.4% | 25.1% | 34.3% | 42.1% | 25.6% | 60% | 30.8% | 37.7% | 61.5% | 31.1% | 38.4% | 107% | 32.3% | 24.1% | 53.8%
N/C(=N\N=C\c1ccc([N+](=O)[O-])cc1)c1c(N)nc(=S)[nH]c1-c1ccc(Cl)cc1Cl | 103% | 116% | 67% | 96.8% | 104% | 84.7% | 96.5% | 113% | 93.4% | 98.9% | 96.1% | 98.3% |  | 88.9% |  | 160% | 106% | 94% | 74.9%
Clc1cccc(N/N=C/c2c[nH]c3ccc(Br)cc23)n1 | 22.3% | 23.6% |  | 7.77% (active) | 40.3% | 1.6% (active) | -60.9% (active) | 49.1% | 27.4% | 33.9% | -1.39% (active) | 7.66% (active) | 63.9% | 10.6% | 11.7% | 79.9% | -14.8% (active) | -20.1% (active) | 20.5%
CC(C)(C)OC(=O)/C=C/c1cccc2c1C(=O)NC(C)(c1cc3cc(Cl)ccc3oc1=O)N2 (centres undefined) | 40.3% | 44.3% |  | 12.5% | 28.4% | 36% | 41.1% | 53.7% | 43.6% | 36.2% | 50% | 20.8% |  | 19.6% | 42.4% | 102% | 24.2% | -14.6% (active) | 
Cc1ccc([C@H]2C(C(=O)c3ccc(Cl)cc3)C3(N[C@@H]2c2ccccc2)C(=O)Nc2ccccc23)cc1 (some centres undefined) | 35.6% | 17.8% | 48.6% | 2.35% (active) | 34.3% | 13.4% | 25.5% | 32.8% | 15.6% | 29.6% | 4.19% (active) |  | 40.8% |  | 32% | 75.5% | 14.7% | -26.6% (active) | 41%
CC12CC[C@@H]3[C@]4(C)COC(c5c(F)cccc5F)O[C@@H]4CC[C@@]3(C)[C@@H]1CC(C1=CCOC1=O)O2 (some centres undefined) | 80.4% | 76.5% | 80% | 56.4% |  | 50.4% | 73.1% | 88.8% | 81.2% | 70.3% | 66.6% | 76.4% | 93.5% | 35% | 87.2% | 106% | 74.8% | 52.6% | 63.2%
COc1ccc2[nH]c(=O)c(CSc3nccc(-c4ccc(OC)c(OC)c4)n3)cc2c1 | 16.4% | 16.2% | 26% | 5.92% (active) | -1.05% (active) | 27.9% | 24.5% | 42.7% | 44.2% | 15.7% | 33.6% |  | 26.4% | 24.4% | -10.2% (active) | 47.8% | 31.3% |  | 21.4%
CN(C)CCCNC(=O)c1cc(NC(=O)c2cc(NC(=O)c3ccc(/C=C/c4ccccc4)cc3)cn2C)cn1C | 44.3% | 2.73% (active) |  | 46.6% | 40.3% | 10.1% | -86.1% (active) | 60.2% | 60.6% | 66.9% | 49.3% | 66.6% | 83.7% | 40.3% | 34.7% | 103% | 22.9% | -5.97% (active) | 78%
C=C1CC[C@@H]2[C@]3(C)COC(c4cn[nH]c4-c4ccc(Br)cc4)O[C@@H]3CC[C@@]2(C)[C@@H]1C/C=C1/C(=O)OCC1O (some centres undefined) | -62.6% (active) | 0.504% (active) | -86.7% (active) | -44.1% (active) |  | -79.1% (active) | -100% (active) | -78% (active) | -68.4% (active) | -51% (active) | -64.9% (active) | -92.1% (active) | -65% (active) | -100% (active) | -40.9% (active) | 97.8% | -6.18% (active) | 2.63% (active) | -36.5% (active)
